Data taken from PubChem BioAssay.
Activity calls are given as the source filed them.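 The calls were made as follows: active = thallium flux through the channel raised or lowered by more than 3 SD from vehicle-only wells, actives on both sides; inactive = the rest.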

How the values were obtained:
Assay in all cases: BK channel mutant inhibitors and activators – cell-based, U2OS BacMam, thallium flux, beta subunits, selectivity assay, profiling panel (AID 1259406);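 also: initial slope of Thallos dye fluorescence rise after thallium is added; log ratio against the mean of 0.3% DMSO vehicle wells on the same plate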
F380Y = conditions: U2OS BacMam BK variants, at 30 µM
F380Y/beta1 = conditions: U2OS BacMam BK variants, at 30 µM
F380Y/beta2Delta = conditions: U2OS BacMam BK variants, at 30 µM
F380Y/beta4 = conditions: U2OS BacMam BK variants, at 30 µM
[1] = molecular target: Calcium-activated potassium channel subunit alpha-1 (Homo sapiens) + Leucine-rich repeat-containing protein 26 (Homo sapiens) (UniProt Q12791+Q2I0M4); conditions: U2OS BacMam BK variants, F380Y/Slo1WT/gamma1, at 30 µM
Chain of Calcium-activated potassium channel subunit alpha-1 (Homo sapiens) + Leucine-rich repeat-containing protein 26 (Homo sapiens) (Q2I0M4 whole entry, looked up, one chain of several): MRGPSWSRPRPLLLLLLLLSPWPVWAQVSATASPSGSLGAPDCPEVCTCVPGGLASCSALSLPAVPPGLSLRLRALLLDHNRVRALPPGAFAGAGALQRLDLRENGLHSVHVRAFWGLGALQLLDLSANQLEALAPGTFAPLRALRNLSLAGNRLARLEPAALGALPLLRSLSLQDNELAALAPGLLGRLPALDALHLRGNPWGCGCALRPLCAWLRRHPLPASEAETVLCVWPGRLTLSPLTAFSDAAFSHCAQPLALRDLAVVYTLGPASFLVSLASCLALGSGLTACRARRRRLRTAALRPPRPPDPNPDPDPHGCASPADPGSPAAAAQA

R275C = conditions: U2OS BacMam BK variants, at 30 µM
R275C/beta1 = conditions: U2OS BacMam BK variants, at 30 µM
R275C/beta2Delta = conditions: U2OS BacMam BK variants, at 30 µM
R275C/beta4 = conditions: U2OS BacMam BK variants, at 30 µM
R275C/Slo1WT/beta2 = conditions: U2OS BacMam BK variants, at 30 µM

Measured: log fold change Tl+ flux

COc1ccc(C(=O)NNC(=O)c2c(OC)cc(C(F)(F)F)cc2C(F)(F)F)cc1
inactive: F380Y 0.044 | F380Y/beta1 0.017 | F380Y/beta2Delta -0.00926 | F380Y/beta4 0.0361 | [1] 0.00672 | R275C 0.0148 | R275C/beta1 0.0608 | R275C/beta2Delta 0.00715 | R275C/beta4 0.021 | R275C/Slo1WT/beta2 0.015

Cc1cc(NS(=O)(=O)c2ccc(NC(=O)c3nccnc3C(=O)O)cc2)no1
inactive: F380Y -0.0365 | F380Y/beta1 0.00855 | F380Y/beta2Delta -0.054 | F380Y/beta4 -0.0573 | R275C -0.0122 | R275C/beta1 0.022 | R275C/beta2Delta -0.0352 | R275C/beta4 0.0165 | R275C/Slo1WT/beta2 -0.0416
active: [1] -0.136

Cc1cc(NC(=S)N2CCCCCC2)ccc1Br
active: R275C/beta4 0.081
inactive: F380Y -0.0478 | F380Y/beta1 0.0387 | F380Y/beta2Delta -0.0137 | F380Y/beta4 -0.0575 | [1] -0.0699 | R275C 0.0117 | R275C/beta1 -0.00715 | R275C/beta2Delta -0.0104 | R275C/Slo1WT/beta2 -0.00913

COc1cc(C(F)(F)F)nc2ccc(C#CCOC(=O)Nc3cccc(Cl)c3)cc12
inactive: F380Y -0.0208 | F380Y/beta1 0.0282 | F380Y/beta2Delta -0.0312 | F380Y/beta4 0.0143 | [1] -0.0274 | R275C -0.0392 | R275C/beta1 -0.0781 | R275C/beta2Delta -0.0125 | R275C/beta4 -0.00958 | R275C/Slo1WT/beta2 0.0405

Cc1ccc(S(=O)(=O)NC(=O)Nc2nc(-c3ccc(C)c(Cl)c3)c(C)s2)cc1
active: F380Y/beta1 0.176 | F380Y/beta4 0.19 | [1] 0.156 | R275C 0.265 | R275C/beta1 0.24 | R275C/beta4 0.211
inactive: F380Y 0.099 | F380Y/beta2Delta 0.0427 | R275C/beta2Delta 0.0622 | R275C/Slo1WT/beta2 0.0547

COc1cccc(C(=O)Nc2cc(F)c(Br)cc2F)c1
inactive: F380Y -0.0206 | F380Y/beta1 -0.0212 | F380Y/beta2Delta -0.00467 | F380Y/beta4 -0.0131 | [1] -0.0252 | R275C -0.0759 | R275C/beta1 -0.106 | R275C/beta2Delta -0.0756 | R275C/beta4 -0.0731 | R275C/Slo1WT/beta2 -0.0319

O=C(NC(=O)C12CC3CC(CC(C3)C1)C2)Nc1ccc(Cl)cc1
inactive: F380Y 0.00432 | F380Y/beta1 -0.0267 | F380Y/beta2Delta -0.0384 | F380Y/beta4 -0.0415 | [1] 0.0168 | R275C -0.00652 | R275C/beta1 -0.0129 | R275C/beta2Delta -0.0163 | R275C/beta4 0.0337 | R275C/Slo1WT/beta2 -0.0195

COc1ccc(CCNC(=O)c2ccccc2NC(=O)c2ccccc2C)cc1OC
active: F380Y/beta4 -0.615 | [1] -0.381 | R275C -1.01 | R275C/beta1 -0.839 | R275C/beta2Delta -0.31 | R275C/beta4 -0.582 | R275C/Slo1WT/beta2 -0.267
inactive: F380Y -0.0118 | F380Y/beta1 -0.0452 | F380Y/beta2Delta -0.0544

CCOC(=O)c1ccc(NC(=O)CCC(=O)O)cc1
inactive: F380Y -0.0468 | F380Y/beta1 -0.00176 | F380Y/beta2Delta -0.0505 | F380Y/beta4 0.0259 | [1] 0.0113 | R275C -0.00978 | R275C/beta1 -0.00901 | R275C/beta2Delta -0.0108 | R275C/beta4 -0.0046 | R275C/Slo1WT/beta2 0.0242

CC(=O)OCC(OC(C)=O)C(OC(C)=O)C(OC(C)=O)C(C#N)OC(C)=O (stereo not given)
inactive: F380Y 0.0435 | F380Y/beta1 -0.00373 | F380Y/beta2Delta 0.0398 | F380Y/beta4 0.0383 | [1] -0.00671 | R275C -0.00122 | R275C/beta1 -0.0156 | R275C/beta2Delta 0.0587 | R275C/beta4 -0.0186 | R275C/Slo1WT/beta2 -0.0705

CSC(NCc1cccnc1)=C(C#N)S(=O)(=O)c1ccc(Cl)cc1
active: R275C/beta2Delta 0.0872
inactive: F380Y 0.0268 | F380Y/beta1 0.0532 | F380Y/beta2Delta 0.0758 | F380Y/beta4 0.000772 | [1] 0.0179 | R275C 0.0549 | R275C/beta1 0.0793 | R275C/beta4 0.0736 | R275C/Slo1WT/beta2 0.0289

Cc1ccc(-c2nc(N=CNOC(=O)c3ccc([N+](=O)[O-])cc3)sc2C)cc1Cl
active: F380Y/beta1 0.126 | F380Y/beta4 0.147 | R275C/beta2Delta 0.13 | R275C/beta4 0.142
inactive: F380Y 0.0323 | F380Y/beta2Delta 0.0425 | [1] 0.102 | R275C 0.00635 | R275C/beta1 0.0986 | R275C/Slo1WT/beta2 0.0243

COC(=O)c1ccc(C=Cc2cccc(Cl)c2)s1
inactive: F380Y -0.0764 | F380Y/beta1 -0.0156 | F380Y/beta2Delta -0.00709 | R275C/beta2Delta -0.00722 | R275C/beta4 -0.0416
active: F380Y/beta4 -0.264 | [1] -0.421 | R275C -0.198 | R275C/beta1 -0.192 | R275C/Slo1WT/beta2 -0.104
